Screening results from PubChem BioAssay.
ALOX12 inhib = inhibitors of human 12-lipoxygenase (ALOX12); purified 12-hLO, xylenol orange hydroperoxide absorbance; Potency, µM (titrated, usually from 57.1 µM), without a hit: top-dose activity change, negative = inhibition, most hits filed as inhibitors; P18054; actives 0.12% (n = 150,000); further: potency means the concentration at half of the fitted maximal effect; nearly all actives have a fitted effect of over 55% in size
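Lipoxygenase turnover measured by absorbance at 573 and 405 nm after Fe-XO development. Human 12hLO 150 nM, arachidonate 40 uM, pH 7.0 Hepes buffer with detergent; 15 min compound preincubation, 30 min reaction.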
ALDH1A1 block = ALDH1A1 (human) enzyme inhibition | Potency, µM (series often up to 75.3 µM), for inactives: at the top dose activity, negative = inhibition, hits mostly inhibitors | AID 1030 | actives 7.3% (n = 220,000) | Purified ALDH1A1, NADH fluorescence, propionaldehyde substrate | P00352; active means well fitted inhibition curve with a large enough effect, not every such curve was filed as active; inconclusive means small, poorly fitted or top-dose-only effect, or another doubt; inactive means no such curve, though single readings can be large or run the other way;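 further: potency means the concentration at half of the fitted maximal effect; plate controls were no enzyme wells and a reference inhibitor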
GLA spleen mod = inhibitors or activators of human alpha-galactosidase in spleen homogenate; P06280; human spleen homogenate, 4MU-alpha-Gal fluorescence, 40 min; Potency, µM (series often up to 80 µM), without a hit: at the top dose activity change, negative = inhibition, actives largely listed as inhibitors; actives 0.008% (n = 240,000); AID 2107;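 further: potency means the concentration at half of the fitted maximal effect; 0% = enzyme with vehicle and -100% = no enzyme basal signal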
Target sequence (P06280 32-429 limits assumed): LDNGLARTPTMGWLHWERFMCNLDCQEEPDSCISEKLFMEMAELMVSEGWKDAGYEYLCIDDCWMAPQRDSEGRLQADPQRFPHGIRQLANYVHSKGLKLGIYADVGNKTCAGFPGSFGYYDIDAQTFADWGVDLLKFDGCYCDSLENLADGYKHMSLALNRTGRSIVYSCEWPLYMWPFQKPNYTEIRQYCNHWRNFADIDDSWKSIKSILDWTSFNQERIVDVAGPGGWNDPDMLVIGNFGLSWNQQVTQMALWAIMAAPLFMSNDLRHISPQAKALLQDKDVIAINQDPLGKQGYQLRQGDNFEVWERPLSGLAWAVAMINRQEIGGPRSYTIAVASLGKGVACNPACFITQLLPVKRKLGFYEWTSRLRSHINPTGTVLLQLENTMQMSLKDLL
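qHTS titration in buffer at pH 5.0. Alpha-galactosidase activity in spleen homogenate was measured via 4-methylumbelliferone release from 1 mM fluorogenic substrate after 40 min at 37C and a pH 10 stop. AC50 came from Hill fits of control-normalized data.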
PNC inhibitor = perinucleolar compartment assembly inhibition; PC3M PTB-GFP, PNC prevalence imaging, 16 h; stronger effect = lower value; activity change (PNC), negative = inhibition, % at 10 µM; actives 3.1% (n = 140,000);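 active means readout at or below -70, meaning at least 70% loss of cells showing the perinucleolar compartment, a nuclear body marking cancer cells; inconclusive means readout between -30 and a set limit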;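 further: plate controls were DMSO wells for no effect and camptothecin positive control wells for full effect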
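Compounds are pinned in duplicate onto adhered PC3M cells stably expressing GFP-tagged PTB and incubated 16 h at 37 C. Cells are then fixed, nuclei stained with Hoechst, and PNC-positive cells counted.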
GLA inh pH 4.5 = blocks human alpha-galactosidase A at pH 4.5. AID 1467. purified enzyme, 4-MU-alpha-Gal fluorescence, pH 4.5. activity change, negative = inhibition, % at 105 µM. 230,000 tested, under 10 active;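 further: 0% = full activity with enzyme and -100% = basal without enzyme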
HPGD inh = HPGD (human) dehydrogenase inhibition; Potency, µM, without a hit: at the top dose activity change, negative = inhibition, most hits filed as inhibitors; P15428; actives 4.3% (n = 150,000); purified HPGD, NADH fluorescence kinetic, PGE2 substrate; active means well fitted inhibition curve with a large enough effect, not every such curve was filed as active; inconclusive means small, poorly fitted or top-dose-only effect, or another doubt; inactive means no such curve, though single readings can be large or run the other way; further: potency means the concentration at half of the fitted maximal effect
Target sequence (P15428 whole entry, looked up): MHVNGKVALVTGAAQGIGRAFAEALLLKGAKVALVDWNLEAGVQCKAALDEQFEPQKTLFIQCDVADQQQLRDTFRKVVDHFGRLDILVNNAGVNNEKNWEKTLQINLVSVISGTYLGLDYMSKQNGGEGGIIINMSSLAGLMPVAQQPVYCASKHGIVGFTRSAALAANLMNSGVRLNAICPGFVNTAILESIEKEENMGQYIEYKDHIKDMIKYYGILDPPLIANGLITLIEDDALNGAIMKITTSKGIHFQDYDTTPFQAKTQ
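20 nM HPGD preincubated 15 min at room temperature with compound in 50 mM Tris-HCl pH 8, 0.01% Tween 20. Started with 1 mM NAD+ and 30 uM prostaglandin E2; NADH fluorescence (360/450 nm) read 5 times over 30-s intervals, last minus first.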
The depositor's hits bear a star; ? = inconclusive; nt = no result given; [ ] = another dose, or the depositor's remark. A selection: hits, their analogues and other compounds. The true share with any hit is near 10%. Unless noted, the call rests on the fitted dose curve; in most records, active means well fitted curve in the direction sought with a large enough effect; inconclusive means small, poorly fitted or top-dose-only effect, or another doubt; inactive means no such curve, though single readings can be large; an effect the other way counts as inactive or inconclusive. Unless noted, on the % scale 0 is the no-effect control and ±100 the full control effect.

SMILES | ALOX12 inhib | ALDH1A1 block | GLA spleen mod | PNC inhibitor | GLA inh pH 4.5 | HPGD inh
CN(C)S(=O)(=O)c1ccc(C(=O)Nc2nnc(SCc3cccc4ccccc34)s2)cc1 | -1% | ? | 0% | -134* | 5 | ?
CCOC(=O)Cc1csc(NC(=O)CS(=O)(=O)Cc2ccccc2)n1 | 2% | -6% | 6% | ? | -2 | -1%
N#CC(C#N)=C(N)/C(C#N)=C/c1ccc(O)cc1 | -4% | 2.2µM* | 3% | nt | -3 | ?
NC=O | -4% | 11% | 7% | nt | nt | -11%
CCOC(=O)c1nc2sc3c(c2c(=O)[nH]1)CCCC3 | -3% | ? | 27% | -86* | ? | ?
Cc1ccc(C(=O)Nc2nc(C)c(C(=O)Nc3ccc4c(c3)CCC4)s2)cc1 | 0% | ? | -2% | -89* | -9 | ?
CCN(CC)C(=O)CSc1ncnc2c1nnn2-c1ccc(F)cc1 | -1% | ? | -7% | 21 | -3 | -17%
COCCNC(=O)C1CCN(S(=O)(=O)c2ccccc2)CC1 | -5% | 0% | 4% | 11 | 4 | 25µM*
C=CCNC(=S)Nc1sc2c(c1C(=O)OCC)CCN(C(=O)OCC)C2 | -20% | 20µM* | 1% | -27 | 7 | -14%
O=S(=O)(Nc1nc2ccccc2nc1Nc1ccc2c(c1)OCO2)c1ccc(F)cc1 | 0% | -3% | 2% | -84* | -1 | nt
COc1ccc(OC)c(/C=N/NC(=O)CC2C(=O)NN=C2C)c1 (stereo not drawn) | -7% | ? | -5% | 2 | 0 | ?
O=C(/C=C\c1ccccc1OC(=O)c1ccccc1F)c1cc2ccccc2o1 | -5% | 30% | -16% | ? | 9 | 28µM*
CCCCSc1nc(C)cc(SCC(=O)N/N=C/c2ccccc2)n1 | nt | -1% | 1% | nt | -1 | nt
COc1ccc(CCCO[C@@H](Cn2ccnc2)c2ccc(OC)cc2)cc1 | -10% | ? | -2% | nt | -17 | -28%
O=C(CN(Cc1ccccc1)C1=NCCS1)c1ccccc1 | -1% | -10% | 0% | 36 | 1 | 2%
C=CCn1c(CSCc2ccccc2)nnc1SCC(=O)N1CCN(c2ccccc2)CC1 | -6% | 0.79µM* | 12% | 2 | -4 | nt
O=C(Nc1ccc(OC(F)(F)F)cc1)c1[nH]ncc1[N+](=O)[O-] | nt | 0% | -2% | nt | 2 | nt
S=c1[nH]nc(-c2cc(-c3ccccc3)n[nH]2)n1/N=C/C(Br)=C/c1ccccc1 | nt | 16% | -2% | nt | -15 | nt
Cc1nn(CC(=O)Nc2ccc(C(=O)N3CCCCC3)cc2)c(=O)c2ccccc12 | -1% | 13µM* | -6% | -17 | -2 | 1.1µM*
O=C(N/N=C\c1c(O)ccc2ccccc12)c1ccc(S(=O)(=O)N2CCCCC2)cc1 | 2% | 16% | -12% | 56 | -9 | -13%
CN(C)CCOC(=O)c1ccc(N)cc1 | -3%[11.4 µM] | -2%[13.5 µM] | nt | nt | nt | 1%
Cc1nc2c(nnn2Cc2ccccc2)c(=O)[nH]1 | nt | -1% | 5% | nt | 9 | nt
O=C(NNC(=S)Nc1cccc2ccccc12)c1cccc(Br)c1 | ? | 4.5µM* | 3% | ? | -5 | -20%
CCOc1ncccc1C(=O)NCc1ccc(OC)c(OC)c1 | -1% | 17% | -1% | 32 | -1 | -13%
CO[C@H]1COC(=O)[C@H](C)NC(=O)[C@@H](C)COC(=O)C/C=C\[C@@H]1C | nt | 9%[13.5 µM] | 0%[17.5 µM] | nt | nt | nt
SMILES | ALOX12 inhib | ALDH1A1 block | GLA spleen mod | PNC inhibitor | GLA inh pH 4.5 | HPGD inh
CC(C)OC(=O)Cn1nnc2c(cnn2-c2ccccc2)c1=O | -2% | -4% | 2% | -100* | 1 | -14%
CC(CCC(=O)O)C1CCC2C3CC(O)[C@@H]4CC(O)CC[C@]4(C)C3CC[C@@]12C (stereo partly drawn) | 17% | 11% | 22% | nt | 7 | -7%
C=CCNC(=O)c1sc(=S)n(-c2ccc(C(=O)OCC)cc2)c1N | -21% | 13µM* | -4% | 23 | -5 | 16µM*
CN(C)S(=O)(=O)c1cccc(NC(=O)c2ccc(Sc3nncn3C)c([N+](=O)[O-])c2)c1 | nt | 0.56µM* | 7% | nt | 1 | nt
CC(C)C(C)/C=C/C(C)C1CCC2C3=CCC4CC(=O)CC[C@@]4(C)C3CC[C@]21C (stereo partly drawn) | -3% | -7% | 4% | nt | -8 | -7%
CC(=O)/C(N=Nc1cc(C)ccc1O)=C(\C)O | nt | 2µM* | 4% | nt | 7 | nt
CCCCNC(=O)c1sc(=S)n2c1[nH]c(=O)c1ccccc12 | -19% | ? | -11% | -19 | -1 | -21%
COc1ccc(C(C)=O)cc1COC(=O)c1c(C)noc1C | 5% | 22µM* | 14% | -8 | 2 | -21%
Cc1[nH]n(-c2ccc(Cl)cc2)c(=O)c1/C=N/c1nnc(-c2ccccc2)s1 | -3% | -8% | 4% | 45 | -5 | 28µM*
CCn1cc(CNC(=S)Nc2cccc3ccccc23)cn1 | nt | 6.3µM* | -5% | nt | 1 | nt
COc1ccc(-c2ccc(N(C)C)cc2)cc1C1C2C=CCCC2(C)C(=O)N1Cc1ccccc1 (stereo not drawn) | nt | nt | 3% | nt | nt | nt
O=C(CSc1nnc(Cc2ccccc2)n1-c1cccc(Cl)c1)NNC(=O)Cc1ccccc1 | -2% | 4% | ? | 123 | 5 | -11%
COCCCNC(=O)c1ccc(N(C)S(=O)(=O)c2ccc(OC)cc2)cc1 | 2% | -5% | -7% | ? | 3 | 1.1µM*
Cc1cccc(NC(=O)CSc2nnc(-c3ccncc3)n2C)c1 | 3% | -3% | 3% | 14 | 12 | -7%
Cc1cccc(N2CC(C(=O)OCC(=O)c3ccc(OC(=O)c4cccs4)cc3)CC2=O)c1C (stereo not drawn) | -1% | -2% | 1% | -83* | -9 | -13%
CCCn1cc(NC(=O)c2cc3n(n2)C(C(F)(F)F)CC(c2ccccc2)N3)cn1 (stereo not drawn) | 1% | 12% | 2% | -87* | -5 | -7%
COc1ccc(NS(=O)(=O)c2ccc(C(=O)N3CCN(Cc4ccccc4)CC3)cc2)cc1 | nt | 3.2µM* | 1% | nt | -8 | nt
O=C1C=CC(=O)N1N(c1ccccc1)c1ccccc1 | ? | 3.5µM* | 6% | 7 | 1 | 1.4µM*
CN(CCOc1ccccc1)CC(=O)Nc1ccc(S(=O)(=O)N2CCCC2)cc1 | nt | 13µM* | -8% | nt | -3 | nt
O=S(=O)(NCCc1ccc2c(c1)OCCO2)c1cccs1 | 2% | -8% | 1% | -81* | 2 | -13%
